Screens deposited in PubChem by National Center for Advancing Translational Sciences (NCATS).
A selection: hits, their analogues and other compounds. The true share with any hit is near 19%.
IL-1B inflam inh: qHTS for Inhibitors of Inflammasome Signaling: IL-1-beta AlphaLISA Primary Screen; activity change, % at 57.5 µM; 360,000 tested, 4.7% active; THP-1 LPS/ATP IL-1B secretion, AlphaLISA, 16 h; active compounds read low; AID 743279, 2014; in the data active means activity change below about -50%; inconclusive means mostly about -30% to -49%
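THP-1 cells pretreated 1 hr with compounds (up to 57.5 uM final), then stimulated with LPS (250 ng/mL final) plus ATP (1.25 mM final); secreted IL-1B measured by AlphaLISA after 16 hr, decreased signal indicating inhibition.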
DT40 TDP1 no CPT: qHTS for Inhibitors of human tyrosyl-DNA phosphodiesterase 1 (TDP1): qHTS in cells in absence of CPT. Potency, µM (titrated, usually from 46.2 µM), inactives show at the highest dose activity change, negative = growth inhibition, actives largely listed as inhibitors. 420,000 tested, 15% active. DT40 Tdp1-/- hTDP1 cells, no CPT, ATP luminescence, 48 h. AID 686978, 2013; further: potency means the concentration at half of the fitted maximal effect; nearly all actives have a fitted effect of over 55% in size
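Stably hTDP1-transfected Tdp1-null chicken DT40 cells were treated with library compounds minus camptothecin and grown for at least 48 hr at 37 °C, after which cellular ATP was quantified by luminescence.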
HT1080NT lethal: qHTS for induction of synthetic lethality in tumor cells producing 2HG: qHTS for the HT-1080-NT fibrosarcoma cell line; HT-1080-NT fibrosarcoma viability, CellTiter-Glo ATP luminescence, 48 h; AID 686970, 2013; 360,000 tested, 1.6% active; Potency, µM (top dose mostly 46.1 µM), without a hit: at the top dose activity, negative = less viability, hits mostly cytotoxic;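 further: NT is the 2HG producing partner of a matched IDH1 knockdown line; potency means the concentration at half of the fitted maximal effect; 0% = DMSO-treated cells and -100% = media-only wells without cells; nearly all actives have a fitted effect of over 55% in size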
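Read-out is CellTiter-Glo luminescence after 10 minutes at room temperature, following 48 hours' compound treatment of HT-1080-NT cells (750 cells/well, RPMI, 5% FBS, 37 degrees C).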
TDP1 cell CPT: qHTS for Inhibitors of human tyrosyl-DNA phosphodiesterase 1 (TDP1): qHTS in cells in presence of CPT. AID 686979, 2013. 420,000 tested, 12% active. chicken DT40 Tdp1-/-;hTDP1 cells + 20 nM CPT, ATP luminescence, 48 h. Potency, µM (highest dose often 46.2 µM), for the others: top-dose activity change, negative = growth inhibition, hits mostly inhibitors; further: potency means the concentration at half of the fitted maximal effect; nearly all actives have a fitted effect of over 55% in size
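Cell growth measured by CellTiter-Glo luminescence after a minimum 48 h, 37 C compound exposure with 20 nM CPT in Tdp1-knockout DT40 cells stably expressing hTDP1, seeded 400/well; qHTS titration format.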
HT1080 IDH1KD tx: qHTS for induction of synthetic lethality in tumor cells producing 2HG: qHTS for the HT-1080-IDH1KD cell line. 360,000 tested, 2% active. AID 686971, 2013. Potency, µM (top dose mostly 46.1 µM), inactives show top-dose activity, negative = toxicity, actives largely listed as cytotoxic. HT-1080 IDH1 knockdown viability, ATP luminescence, 48 h;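 further: potency means the concentration at half of the fitted maximal effect; 0% = DMSO wells and -100% = cell-free medium wells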
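Knockdown cells (IDH1KD HT-1080) received compounds 2 h after plating at 750 cells/well and were kept 48 h at 37 °C in 5% FBS RPMI. A CellTiter-Glo luminescence read gave % activity for curve fitting.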
Numbers without * were called inactive; ? = inconclusive; / = not tested or not shown. Unless noted, the call rests on the fitted dose curve; in most records, active means well fitted curve in the direction sought with a large enough effect; inconclusive means small, poorly fitted or top-dose-only effect, or another doubt; inactive means no such curve, though single readings can be large; an effect the other way counts as inactive or inconclusive. Unless noted, on the % scale 0 is the no-effect control and ±100 the full control effect.

SMILES	IL-1B inflam inh	DT40 TDP1 no CPT	HT1080NT lethal	TDP1 cell CPT	HT1080 IDH1KD tx
CCOc1ccc(-c2noc([C@@H]3O[C@H](CO)[C@@H](O)[C@H]3O)n2)cc1	-58*	?	12%	?	8%
Cc1ccc(Nc2cc(C)nc(-c3ccccc3)n2)cc1	-98*	-25%	-8%	?	-8%
Cc1[nH]n(-c2ccccc2)c(=O)c1C(c1ccc(O)c([N+](=O)[O-])c1)c1c(C)[nH]n(-c2ccccc2)c1=O	-1	-26%	2%	-2%	-1%
O=C1NC(c2ccccc2)=CC(c2ccccc2O)N1 (stereo unspecified)	17	-3%	19%	-13%	5%
CCSc1nc2sc3c(c2c(=O)n1-c1ccccc1)CCN(C(C)C)C3	-27	21µM*	20%	10µM*	24%
COC(=O)c1c(C)cccc1C1CN=NC12Cc1ccccc1C2=O (stereo unspecified)	-90*	?	0%	15µM*	-2%
CCCc1ncc(C(O)c2ccccc2OC)n1C (stereo unspecified)	-8	4%	2%	1%	7%
Cc1ncc(C[n+]2csc(CCOC(=O)CC34CC5CC(CC(C5)C3)C4)c2C)c(N)n1	10	?	-15%	?	-12%
Cc1cccc2[nH]c3c(N4CCN(C(=O)c5ccco5)CC4)ncnc3c12	?	18µM*	0%	?	-1%
O=C1CSc2ccc(C(=O)Nc3cccc(S(=O)(=O)Nc4ccc(Br)cc4)c3)cc2N1	?	8.2µM*	/	18µM*	/
COc1ccc(NS(=O)(=O)c2ccc(N3CCCC3)c(NC(=S)Nc3cccc(C)c3C)c2)cc1	?	9.2µM*	11%	12µM*	7%
CCOC(=O)c1c(C)[nH]c(C)c1C(=O)COC(=O)Cc1n[nH]c(=O)c2ccccc12	16	4%	-9%	-14%	5%
O=C(O)COc1ccc(Br)cc1CP(=O)(c1ccccc1)c1ccccc1	31	13%	-6%	-15%	6%
Cc1ccc2nc3n(c(=O)c2c1)-c1cc2ccccc2cc1C(=O)NC3Cc1ccccc1 (stereo unspecified)	8	16µM*	?	23µM*	15µM*
COc1ccc(C2=NN(C(=O)c3cccc([N+](=O)[O-])c3)C(c3cccc([N+](=O)[O-])c3)C2)cc1 (stereo unspecified)	-4	-14%	-4%	3%	-13%
CCN(C(=O)C1CCC(CNS(=O)(=O)c2cccc3nsnc23)CC1)c1ccccc1 (stereo unspecified)	/	23µM*	/	?	/
COc1ccc(CCC(C)NCCc2ccc(Cl)cc2Cl)cc1 (stereo unspecified)	-51*	23µM*	?	?	?
Cc1ccc2[nH]c(=O)c3cc(C(=O)NCC4CCCO4)sc3c2c1 (stereo unspecified)	-81*	?	13%	-10%	8%
Cc1ccccc1-n1c(C)nnc1SCC(=O)NC1CCCc2ccccc21 (stereo unspecified)	-13	-27%	0%	-6%	18%
COCCC(=O)Nc1ccc2c(c1)CN(C(=O)CCSC)CC2	0	2%	8%	-5%	8%
O=C(CSc1ncnc2nc[nH]c12)Nc1ccccc1C(F)(F)F	25	-19%	-6%	-16%	-7%
COc1ccc(OCC(=O)Nc2cc(NC(=O)c3ccco3)ccc2OC)cc1	-55*	?	-2%	-15%	-8%
C=CCn1c(SC)nc2sc3c(c2c1=O)CCc1ccccc1-3	84	?	-4%	?	-4%
Brc1ccccc1-c1nnc2sc(-c3ccc4c(c3)OCCO4)nn12	?	23µM*	/	12µM*	/
